# Data taken from the supplement of paper PMC10338343.
# ± gives the standard deviation.
# Tested on: MILI (PIWIL2) piRISC loaded with L1MC piRNA (26 nt)
# Assay: pre-steady-state target cleavage rate (min^-1); guide: L1MC piRNA 5'p-UAACUAAAUACUAUGCAAGCUGUAGG; MIWI and MILI are mouse PIWI proteins and EfPiwi is from a freshwater sponge; tags in brackets are library labels; higher = faster piRNA-guided slicing of the target
# Details: auxiliary factor: 500 nM mouse GTSF1
# Method in brief: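 In HEPES–potassium acetate buffer at 33 °C, […] transcribed, DNA-blocked target RNA library was mixed with 1 nM active affinity-purified piRISC carrying one synthetic guide, with or without 500 nM GTSF1 partner protein, for 0–8 or 0–960 min. Uncleaved targets were sequenced and normalised to depth and to weakly complementary targets; three trials were pooled and k3 was capped at 0.0001 min^-1. The pre-steady-state cleavage rate followed from a burst-and-steady-state fit.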
# 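Further: 1 nM active piRISC with 0.1 nM target library at 33 °C single turnover.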
row,Sequence,pre-steady-state target cleavage rate
1,UCCUGGAUGUGCUUGCAUAGUAUUAAGAAA,0.00586 ± 0.0036
2,UCCUGGAUGUCGAUGCAUAGUUUUUAGUAA,0.0058 ± 0.0029
3,UCCUGGAUCAGCUUCCAUAGUUUUUAGUUA,0.0089 ± 0.0041
4,UCCUGGAUGUCCUUGCAUACUAAUUAGUUA,0.00561 ± 0.0042
5,UCCUGGAUGUCGAAGACAUAGUAUUUAGUUA,0.0117 ± 0.0056
6,UCCUGGAUGUCGAAGCAUAGUAUUUAGUGUA,0.035 ± 0.012
7,UCCUGGAUGUCGAUGCAUAGUAUUUUCUUA,0.011 ± 0.006
8,UCCUGGAUGUCGAACCAUAGUUUUUUGUUA,< 0.0001
9,UCCUCCUACAGCUUGCAUACUAUUUUCAAA,0.0677 ± 0.018
10,UCCUGGAUGUCGAAGCAUAGUCUUUAGUUA,0.0102 ± 0.0051
11,UCCUGGAUGUGCUUGCAUAGUAAUUAGUAA,0.0721 ± 0.018
12,UCCUGGAUGAGCUUGGAUAGUAUUUUGUUA,0.141 ± 0.029
13,UCCUGGAUGUCCUUGGUUAGUAUUUAGUAA,0.0915 ± 0.022
14,UCCUGGAUGUCGAUGCAUAGUAUUUACAAA,0.0066 ± 0.0042
15,UCCUGGAUGUCCUUGCAUAGUAUUGAGUUA,0.0563 ± 0.019
16,UCCUGGAUGUCGAUGCAUAGUAUAUUGUUA,0.0249 ± 0.008
17,UCCUGGAUGUCGUUGCAUAGUAUUUAGGUA,0.0112 ± 0.0062
18,UCCUGGUACACGAUGCAUAGUAUUUAGUAA,0.186 ± 0.042

row,Sequence,pre-steady-state target cleavage rate
1,UCCUCCUACAGCUACGAUAGUAUUUAGAAA,0.13 ± 0.029
2,UCCUGGAUGUCGUUGCAUAGUAUUUAGAUUA,0.0205 ± 0.0091
3,UCCUGGAUCAGCUAGCAUAGUAUUUUCAAA,0.0498 ± 0.013
4,UCCUGGAUCAGCUUCCAUAGAAUUUAGUUA,0.0103 ± 0.0054
5,UCCUGCUAGUCCUUGCAUAGUAUUUAGUAA,0.0749 ± 0.018
6,UCCUCCUACAGCUUGCAUAGUAUUUAGUCUA,0.154 ± 0.041
7,UCCUGGAUCAGCUUGCAUAGUAAAUACAAA,0.0497 ± 0.016
8,UCCUGGAUGUCGUAGCUUAGUAUUUAGUUA,0.0118 ± 0.0046
9,UCCUGCUACACGUUGCAUAGUAUUUUCAAA,0.00757 ± 0.0052
10,UCCUCCUACAGCUUCGAUAGUAUUUAGAAA,0.0982 ± 0.019
11,UCCUGGAUGUCCUUGGCAUAGUAUUUAGUUA,0.566 ± 0.19
12,UCCUGGAACAGCAUGCAUAGUAUUUUCAAA,0.066 ± 0.018
13,UCCUGGAUGUCGAAUCAUAGUAUUUAGUUA,0.00554 ± 0.0026
14,UCCUGCUACAGCUUGCUUAGUAUUUAGAUA,0.0729 ± 0.015
15,UCCUGGAUGUCGAUGCAUAGUAAUUUGUUA,0.00959 ± 0.0053
16,UCCUGGAUGUCCUUGCAUAGUAUUUUGAUA,0.0211 ± 0.0077
17,UCCUGGAUGAGCUUGCAUAGUAUUUUGAUA,0.0343 ± 0.014

# Same assay, conditions: auxiliary factor: none (no GTSF1)
row,Sequence,pre-steady-state target cleavage rate
1,UCCUGGAUGUCGAUGCAUUGUAAUUAGUUA,< 0.0001
2,UCCUGGAUGUCGAACGUAUCUAAUUAGUUA,< 0.0001
3,UCCUGGUACAGCUUGCAUAGCUAUUUAGUUA,0.0041 ± 0.004
4,UCCUGGAUGUCGAACGUAUCUAUUUAGUCA,< 0.0001
5,UCCUGGAUGUCGAACGUAUGAUUUUAGUUA,< 0.0001
